Reference: ChEMBL document CHEMBL4888484, “Replenishing the malaria drug discovery pipeline: Screening and hit evaluation of the MMV Hit Generation Library 1 (HGL1) against asexual blood stage Plasmodium falciparum ,using a nano luciferase reporter read-out” (2022)
About 420 (8.8%) of roughly 4,800 compounds showed an effect of 50% or more. What follows is part of a selection rich in strong results, with near analogues and random picks from the rest. Where a SMILES comes first, the peptide text is derived from it. The star is where a group is joined. NHPhenethyl = c1ccc(CCN*)cc1

Tested on: Plasmodium falciparum
Experiment: Confirmatory screen in NF54 nanoGlo assay, in single point, at 2uM, 72h
Type: functional, Erythrocyte
Conditions: timepoint 72 hour

Compound	% Inhibition [%]
FC(F)(F)C1CN(c2nc(-c3ccccn3)nc3c2CCC3)C1	67
O=C1NC(=O)[C@]2(CCOc3ccc(F)cc32)N1	-3
COc1ccc(C(=O)N2CC(C(=O)O)CCC2c2ccccc2)cc1 (configuration not stated)	3
COc1ccc(-c2cc(C(=O)N[C@H]3CCN(c4ccc(=O)[nH]n4)C3)c(C)n2C)cc1	69
CN(CC(C)(CO)CO)C(=O)c1coc2ccccc12	-3
CCN(CC)c1ccc(N2C(=O)c3c(Br)c(Br)c(Br)c(Br)c3C2=O)cc1	5
O=C(N[C@H]1C[C@@H]2C[C@H]1CN2C(=O)c1cccc(C(F)(F)F)c1)c1ccccc1	3
O=c1cc2c(nn1Cc1ccccc1Cl)-c1ccccc1CC2	-8
COCCCn1c(=O)c2ccccc2n(CC(=O)N2CCc3ccccc32)c1=O	-8
COCc1cc(=O)n(CC(=O)NCc2ccccc2Cl)c(N2CCCC2)n1	-11
Clc1cc(CN2CC[C@@]3(CCCOC3)C2)ccc1OCCN1CCOCC1	0
O=C(Nc1nncs1)NC(C1CC1)C1CC1	0
Cc1cnn(Cc2cc(C(=O)N(C)Cc3nc4ccccc4n3C)no2)c1	-6
Cc1ccc(N2C[C@@H](c3nnc(NC(=O)Cc4ccc(Cl)cc4)o3)CC2=O)cc1	-13
NC(=O)c1cccc(NC(=O)CC2=CCCCC2)n1	-11
CC[C@H]1Cn2c(C(=O)NCc3cccs3)cc3c(Cl)ccc(c32)O1	-4
COc1ccc(-c2cc3nc(C)cc(N4CCN(C/C=C/c5ccccc5)CC4)n3n2)cc1OC	42
COc1ccccc1OCc1nn2c([C@H]3CCCN(S(C)(=O)=O)C3)nnc2s1	-3
Cc1cccc(-n2c(-c3sc(Nc4ccccc4)nc3-c3ccccc3)nc3ccccc3c2=O)c1	6
Cn1nc(C(=O)Nc2nnc[nH]2)ccc1=O	4
COc1ccc(C)c2sc(N(CCCn3ccnc3)C(=O)Cc3ccc(F)cc3)nc12	79
COc1ccc(-c2cc(C(=O)N[C@H]3CCN(c4ccc(=O)n(C)n4)C3)c(C)n2C)cc1	62
CCNC(=O)N1CCCC[C@@]1(C)c1noc(-c2ccc(F)cc2)n1	5
NS(=O)(=O)Cc1ccc(CNc2ccc3ccc(F)cc3n2)cc1	3
Oc1cc(-c2ccc3ccccc3c2)[nH]n1	-11

Compound	% Inhibition [%]
O=C(O)CC1(NC(=O)c2cc(Oc3ccccc3)ccn2)CCC1	-7
CC(=O)Nn1ccc2nc(N3CCOCC3)ncc2c1=O	-7
O=C(Nc1ccccc1)N1CCC[C@H]1c1ccncc1	-12
CC(N)C(=O)NC(C)C(=O)NCCc1ccccc1 (stereo not drawn) (H-Ala-Ala-NHPhenethyl; configuration not given here)	-5
O=C(Nc1ccncc1)c1nc(N2CCCC2)ncc1Br	-5
Cc1nn(C)c(C)c1-c1cc(C(=O)Nc2cc(F)ccc2F)c2c(C)nn(C)c2n1	-5
CCN(c1ccc(C(=O)N(C)C2(C#N)CCC2)cc1)C(C)C	-3
O=C(C[C@H]1CCCN1c1ccnc(C2CC2)n1)c1ccco1	3
CC1=CC(=[N+](CCO)CCO)C=C/C1=C(\c1ccc(N(CCO)CCO)cc1C)c1ccccc1Cl	91
O=C(Cc1ccc(N(Cc2cccc(F)c2)C(=O)C2CCCC2)cc1)NCCN1CCCCC1	54
C=CCNC(=O)c1cc(Br)cc(Br)c1OC	6
CC(C)[C@@H]1CCc2ccccc2N1Cc1nc(N)nc(N(C)C)n1	-4
COc1ccc(CC2C(O)C(Cc3ccc(OC)cc3)C3CCC2N3C)cc1 (configuration not stated)	7
C#CCOCC(O)CN(Cc1c(-c2ccccc2)noc1N1CCC(C)CC1)CC1CCCO1 (configuration not stated)	-17
Cc1cccc(CNC(=O)NC2CCOC2c2ccc(Cl)cc2)n1 (configuration not stated)	-15
Cc1ccc(S(=O)(=O)c2c(C)cc(-c3ccccc3)nc2N2CCOCC2)cc1	0
CN(CCNC(=O)CCc1cn(-c2ccccc2)nc1-c1ccc2c(c1)OCO2)C1CCCCC1	52
Cc1cc([C@H](Nc2ccccn2)c2ccccc2)c(NC(=O)c2ccccc2)s1	4
CC[C@@H](CO)NCc1cc(Br)ccc1OC	-11
c1ccc2cc(-c3ccc4ccccc4n3)ccc2c1	-1
C[C@@H](CNc1ncc(C(=O)N2CCOCC2)cc1Cl)c1nncn1C	-12
N[C@H]1C[C@H](c2cc(NCCCc3cccnc3)nc(C3CC3)n2)C1	75
Cc1ccc(C)c(C(=O)CN2Cc3ccccc3C2=N)c1	0
Oc1ccc(C2=C(c3ccccc3)N=NCN2O)c(O)c1	-14
COCc1nncn1C1CN(C(=O)Cc2cc(OC)cc(OC)c2)C1	-16

Compound	% Inhibition [%]
CN1CCN(CCc2nc(-c3ccc4cc[nH]c4c3)no2)CC1	-4
CN1CC[C@H](CN(C)Cc2ccc3cc(O)ccc3c2)C1	9
COc1ccc(C(=O)N2CC[C@H](c3nc(C4CCOCC4)no3)C2)cc1OC	2
COc1ccccc1N1CCN(c2nc(Nc3ccc(F)cc3)c3nc[nH]c3n2)CC1	-18
CC1C=CC2C(=O)N(CC(F)(F)F)C(=O)C2C1C(=O)N1CCC(Cc2ccccc2)CC1 (configuration not stated)	-3
COc1cc([C@@H]2C=C(c3ccc(Cl)cc3)Nc3ncnn32)ccc1OCc1ccc(Cl)cc1	3
N#Cc1cc(N2CCc3ccccc3C2)nc2ccccc12	2
C[C@H]1CCCN(c2nc(-c3ccccn3)nc3ccccc23)C1	97
CC(C)(C)CCN1CCN(S(=O)(=O)C[C@H]2CCCS(=O)(=O)C2)CC1	-3
C#CCCCCC(=O)Nc1ncccc1Cl	-2
O=S1(=O)NCCCCN1Cc1ccccc1	-6
c1ccc(NC(Nc2nnn[nH]2)=C(c2ccccc2)c2ccccc2)cc1	0
Cc1cc(S(=O)(=O)NC(=O)c2ccnc(C3CCCC3)n2)c(C)s1	-2
CCNC(=O)C1Cc2ccc(OC)cc2N2CCN(c3ccc(OC)cc3)CC12 (configuration not stated)	2
Cc1cc(-c2nnc3n2CC(C)(C)CC3)c(C)o1	2
COc1cccc(C2C(NC(=O)c3ccoc3)CCN2C2CC2)c1 (configuration not stated)	-10
N#Cc1nc2c(C#N)c(N)n(CCc3ccccc3)c2nc1C#N	87
O=C(COc1ccccc1Cl)Nc1ccc(C2(c3ccc(NC(=O)COc4ccccc4Cl)cc3)c3ccccc3-c3ccccc32)cc1	0
Fc1ccc(-c2csc(N3CCC[C@H](c4cn[nH]c4)C3)n2)cc1	-1
Clc1cccc(N2CCN(Cc3nc(-c4ccco4)no3)CC2)c1	-6
COCCNc1nc(-c2ccccc2OC)c2c(N)n(-c3ccc(F)cc3)nc2n1	-6
O=C(Nc1ccc(F)c(Cl)c1)c1ccn(COc2ccccc2Cl)n1	-6
CCc1ccc(NCc2c(OCc3ccc(Br)cc3)ccc3ccccc23)cc1	-11
CN1CCN([C@H]2CCN(c3ccnc4ccc(Cl)cc34)C[C@H]2CCCO)CC1	26
C[C@](O)(CCc1ccccc1)C(=O)NCCc1ncc[nH]1	3

Compound	% Inhibition [%]
Cc1cc(C(=O)NCC[C@H](C)n2nc(C)cc2C)c2c(-c3ccc(F)cc3)noc2n1	-9
Cc1cccc(C(=O)Nc2c(C#N)c(-c3ccccc3)c(-c3ccccc3)n2Cc2ccccc2)c1	3
C[C@H](C(=O)NCc1cc(F)cc(F)c1)C1CCOCC1	-5
COc1cc(Cl)c(C)cc1NC(=O)c1cc(=O)n(-c2ccc(C)cc2)[nH]1	-8
O=C(NC(N1CCCC1=O)(C(F)(F)F)C(F)(F)F)c1ccco1	-1
O=C(COc1ccccc1)Nc1ccc2c(c1)C(O)=Nc1cccnc1O2	58
FCCn1ncnc1CN1CCCCC[C@H]1C1CCCCC1	4
Cc1ccc(-n2nc(N3CCN(C(=O)Cc4ccc(F)cc4)CC3)ccc2=O)cc1	4
O[C@@]1(CN2CCC(COc3ccc4c(c3)CCC4)CC2)CCCNC1	52
CC(C)(C)[C@H]1CCc2c(sc(NC(=O)C3(F)C(F)(F)C(F)(F)C(F)(F)C(F)(F)C3(F)F)c2C#N)C1	50
CC(C)(C)OC(=O)N1C[C@@H](O)CC1=O	-11
CCc1nc(NS(=O)(=O)c2cc(Cl)sc2Cl)no1	-4
COc1ccc2[nH]c3c(c2c1)CC(C(=O)O)NC3c1ccc(OC)c(CN2CCN(c3ccccc3F)CC2)c1 (configuration not stated)	76
COc1ccccc1CNC(=O)c1nnn(-c2ccc3noc(-c4ccc(Cl)cc4)c3c2)c1C	-1
Cc1ccc(O)c(CNCC2(c3ccccc3Cl)CCOCC2)n1	99
Cn1cc(-c2ccc(Cl)cc2)c2ncn(CC(=O)Nc3cccc(Cl)c3)c(=O)c21	-5
CC(C)c1nc(O)cc(CN2CCCCC2)n1	-8
O=C(C[C@@H]1C=CCC1)Nc1nc(-c2ccc(Cl)cc2)cs1	2
c1ccc2c(c1)ccc1oc(-c3ccn[nH]3)cc12	-5
Cc1ccc(OCC(=O)Nc2cc(C)nn2-c2nc3c(cnn3-c3ccc(C)c(C)c3)c(=O)[nH]2)cc1	65
COc1cccc(-c2cc(O)cc(CC[C@H]3CCCCN3)c2)n1	73
Cc1ccc(C(=O)C[n+]2cc(-c3ccc(-c4ccccc4)cc3)n(C)c2N)cc1	4
